Only some compounds are listed: those with a hit (about 11% of all), similar ones and a draw of the others.
HCV inhibitor: HCV inhibition. Huh7.5.1 HCVcc-Cre infection, luciferase reporter, 44 h. Potency, µM (titrated, usually from 41.8 µM), for the others: at the highest dose activity change, negative = inhibition, actives largely listed as inhibitors. hit rate 3.4% among 340,000. AID 651820; also: % is scaled to controls: 0 for no effect and ±100 for the full control effect
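HCVcc-Cre virus at an moi near 0.5 was added right after compound to cells cultured 4 h from seeding (1,000 cells/well). Luciferase activity was determined 44 h later, 15 min after substrate addition at RT.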
Pf growth 48h: inhibits P. falciparum growth in the first generation, 48 h | P. falciparum luciferase growth in erythrocytes, 48 h | Potency, µM (highest dose often 28.7 µM), without a hit: at the highest dose activity change, negative = inhibition, usual class: inhibitors | hit rate 5.9% among 310,000; also: % is scaled to controls: 0 for no effect and ±100 for the full control effect
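Luciferase-expressing parasites in RBCs, 2% Hct / 0.1% parasitemia final; RPMI 1640 + 0.5% Albumax; 37 C, 5% CO2, one generation; luminescence read-out, lower signal = inhibition.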
VACV Venus inh: vaccinia inhibition (Venus reporter); Potency, µM (top dose mostly 36.5 µM), for inactives: at the top dose activity change, negative = inhibition, most hits filed as inhibitors; hit rate 0.46% among 330,000; Vaccinia virus Venus reporter expression, fluorescence; AID 720580; calls by dose curve; tested in A549 cells; also: % is scaled to controls: 0 for no effect and ±100 for the full control effect; nearly all actives have a fitted effect of over 30% in size
Vaccinia mCherry: inhibitors of vaccinia virus infection (mCherry reporter signal) | Vaccinia virus mCherry reporter infection, fluorescence | Potency, µM (top dose mostly 36.5 µM), inactives show at the highest dose activity change, negative = inhibition, actives largely listed as inhibitors | hit rate 0.63% among 310,000; calls by dose curve; tested in A549 cells; also: % is scaled to controls: 0 for no effect and ±100 for the full control effect; nearly all actives have a fitted effect of over 35% in size
NS1 inh: blocks influenza NS1 protein function | Potency, µM (top dose mostly 46.1 µM), inactives show at the top dose activity, positive = more growth | AID 2326 | hit rate 0.4% among 270,000; calls by dose curve; also: actives are rising curves; nearly all actives have a fitted effect of over 50% in size
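Recovery from NS1-induced slow growth read by OD600 in budding yeast switched to galactose assay medium (pH 6.0, -URA) at 1:100 dilution. Compound 23 nl per well; the matching strain lacking NS1 serves as control.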
Pf growth 96h: inhibits malaria parasite growth, 96 h; P. falciparum luciferase reporter growth, 96 h; Potency, µM (doses to about 28.7 µM), for the others: at the top dose activity change, negative = inhibition, usual class: inhibitors; hit rate 6.9% among 320,000; also: % is scaled to controls: 0 for no effect and ±100 for the full control effect
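Readout is luminescence from an integrated firefly luciferase in P. falciparum. Red cells, 2% hematocrit and 0.05% parasitemia final, were cultured with compound through two parasite generations (96 hours) at 37 C, 5% CO2.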
* = called active by the depositor; [ ] = remark or other dose. Unless noted, calls follow the shape of the dose curve; as a rule, active = well fitted inhibition curve with a large enough effect; inconclusive = small, poorly fitted or top-dose-only effect, or another doubt; inactive = no such curve, though single readings can be large or run the other way. Potency is read from the fitted curve at half-maximal effect.

Screening Cc1occc1-c1nnc(SCC(=O)Nc2ccc(F)cc2)n1C returned HCV inhibitor -4.3%, Pf growth 48h inconclusive, VACV Venus inh -2.0%, Vaccinia mCherry -6.5%, NS1 inh 5.8% and Pf growth 96h 4.0%.
`COCCn1c(=NC(=O)c2ccc(S(=O)(=O)N3CCCc4ccccc43)cc2)sc2cc(S(C)(=O)=O)ccc21` gave HCV inhibitor -27.0%, Pf growth 48h 3.29µM*, VACV Venus inh -2.6%, Vaccinia mCherry inactive, NS1 inh -0.7% and Pf growth 96h 1.04µM*.
Cc1ccc(-n2nc3c(=O)n(CCCC(=O)NCc4ccccc4Cl)nc(C)c3c2C)cc1 was read as HCV inhibitor 5.4%, Pf growth 48h inconclusive, NS1 inh 7.7% and Pf growth 96h 2.62µM*.
Screening Cn1cc([C@@H]2C[C@H]3CN(C4CCCC4)C(=O)[C@]34CCCN24)c(-c2ccccc2)n1 returned HCV inhibitor -1.1%, Pf growth 48h 5.22µM*, VACV Venus inh -7.5%, Vaccinia mCherry -14.4%, NS1 inh 3.5% and Pf growth 96h 4.8%.
For COC(=O)C1=CNC=C(C(=O)OC)C1c1cccc2ccccc12 the results were HCV inhibitor -9.5%, Pf growth 48h 11.7µM*, VACV Venus inh -9.4%, Vaccinia mCherry -5.0%, NS1 inh 0.2% and Pf growth 96h 6.1%.
F/C(COc1ccc2c(c1)[nH]c1ccccc12)=C1/CN2CCC1CC2 was read as Pf growth 48h inconclusive and Pf growth 96h 10.7µM*.
`CCCc1nc2c(=O)n(C)c(=O)nc-2n(C)n1` gave HCV inhibitor 2.51µM*, Pf growth 48h 5.22µM*, VACV Venus inh 1µM*, Vaccinia mCherry inconclusive and Pf growth 96h -1.2%.
For CN(C)c1cc(N/N=C/c2ccc(Cl)cc2)nc(N(C)C)n1 the results were HCV inhibitor 7.08µM*, Pf growth 48h inconclusive and Pf growth 96h -16.9%.
Screening C#CCSC1=C(C#N)C(c2cccs2)C(C(=O)OCC)=C(C)N1 (stereo not given) returned HCV inhibitor inconclusive, Pf growth 48h 10.4µM*, NS1 inh 3.7% and Pf growth 96h 2.8%.
For O=C(Nc1ccccc1Oc1ccccc1)c1cc([N+](=O)[O-])ccc1Cl the results were HCV inhibitor inconclusive, Pf growth 48h inconclusive, VACV Venus inh -14.6%, Vaccinia mCherry -4.1%, NS1 inh -6.4% and Pf growth 96h -17.3%.
`Cc1ccc(S(=O)(=O)c2nc(S(=O)(=O)c3ccc(C)cc3)c(NCc3ccco3)s2)cc1` gave HCV inhibitor -19.7%, Pf growth 48h inconclusive, NS1 inh 9.3% and Pf growth 96h 13.1µM*.
For COc1ccc(N=C2C(=Nc3ccc(OC)cc3)N(c3ccc(OC)cc3)C(=S)N2C)cc1 the results were HCV inhibitor -27.1%, Pf growth 48h 5.22µM*, VACV Venus inh -15.8%, Vaccinia mCherry -8.1% and NS1 inh -11.4%.
`CCOc1ccc(CN(C(=O)c2cccs2)C2CCS(=O)(=O)C2)cc1` (stereo not given) gave HCV inhibitor 5.9%, Pf growth 48h 0.8%, VACV Venus inh -14.2%, Vaccinia mCherry inactive, NS1 inh -1.6% and Pf growth 96h -24.5%.
CCn1c(SCC(=O)Nc2cccc(O)c2)nc2c1c(=O)n(C)c(=O)n2C was read as HCV inhibitor 13.9%, Pf growth 48h 3.9%, VACV Venus inh -7.4%, Vaccinia mCherry -0.6%, NS1 inh 10.6% and Pf growth 96h inconclusive.
Screening CCN(CC(=O)Nc1ccc(S(=O)(=O)N2CCOCC2)cc1)Cc1ccccc1 returned HCV inhibitor inconclusive, Pf growth 48h inconclusive, VACV Venus inh -13.1%, Vaccinia mCherry inconclusive and Pf growth 96h inconclusive.
For CCOc1cc(/C=N/NC(=O)c2cccc([N+](=O)[O-])c2)ccc1OS(=O)(=O)c1ccccc1 the results were HCV inhibitor 8.91µM*, Pf growth 48h 11.7µM*, NS1 inh inconclusive and Pf growth 96h inconclusive.
Screening COP(=O)(OC)OC(C(=O)c1ccccc1)c1ccc(Cl)cc1 (stereo not given) returned VACV Venus inh -6.6% and Vaccinia mCherry inactive.
`CC1=Nc2cc(C(=O)N3CCC4(CC3)OCCO4)ccc2Sc2ccc(Cl)cc21` gave HCV inhibitor inconclusive, Pf growth 48h inconclusive, NS1 inh 12.4% and Pf growth 96h inconclusive.
For O=c1nc2sc3ccccc3n2c(=O)n1-c1ccc(Cl)c(Cl)c1 the results were VACV Venus inh 0.3% and Vaccinia mCherry -9.4%.
`COC(=O)c1c(NC(=O)Cc2ccc(OC)c(S(=O)(=O)N3CCOCC3)c2)sc(C)c1C` gave HCV inhibitor inconclusive, Pf growth 48h 13.1µM*, VACV Venus inh -23.1%, Vaccinia mCherry -25.5% and Pf growth 96h inconclusive.
For CCOc1ccc2nc(N3CCCC(C(=O)N4CCN(CC)CC4)C3)sc2c1 (stereo not given) the results were HCV inhibitor -19.5%, VACV Venus inh -12.9%, Vaccinia mCherry -12.6%, NS1 inh 1.9% and Pf growth 96h -13.9%.
Cc1ccccc1-c1nc2c(=O)n(C)c(=O)nc-2n(C)n1 was read as VACV Venus inh 0.891µM* and Vaccinia mCherry 2.82µM*.
Cn1c(=O)[nH]c(=O)c2c1nc(N1CCCCC1)n2CC(O)COc1ccccc1 (stereo not given) was read as HCV inhibitor 17.1%, Pf growth 48h -5.3%, NS1 inh 0.7% and Pf growth 96h inconclusive.
Cc1c(Br)c(C(F)(F)F)nn1CC(=O)N(C)C1CCCCC1 was read as HCV inhibitor 0.9%, Pf growth 48h 19.1%, VACV Venus inh -2.3%, Vaccinia mCherry inactive, NS1 inh 5.4% and Pf growth 96h -29.2%.
For COc1ccc(NC2=Nc3ccccc3N3C2=Nc2c(c(C)nn2-c2ccc(C)cc2)C3c2cccnc2)cc1 (stereo not given) the results were HCV inhibitor inconclusive, VACV Venus inh -2.2%, Vaccinia mCherry -8.8%, NS1 inh 8.5% and Pf growth 96h 2.08µM*.
For COc1ccc(-n2c(N)c(C(=O)Nc3c(C)n(C)n(-c4ccccc4)c3=O)c3nc4ccccc4nc32)cc1 the results were HCV inhibitor -10.6%, Pf growth 48h 4.65µM*, VACV Venus inh -7.2%[7.34 µM], Vaccinia mCherry inactive[7.34 µM], NS1 inh 6.7% and Pf growth 96h 1.65µM*.
For N#Cc1c(NC(=O)CCN2C(=O)c3ccccc3C2=O)oc(-c2ccccc2)c1-c1ccccc1 the results were HCV inhibitor -26.5%, Pf growth 48h 2.0%, VACV Venus inh -22.3%, Vaccinia mCherry -4.5%, NS1 inh 2.9% and Pf growth 96h 24.5%.
For O=C1NC(=Nc2cccnc2)S/C1=C/c1ccc(F)cc1 the results were HCV inhibitor -8.5%, Pf growth 48h -10.8%, VACV Venus inh -8.9%[7.34 µM], Vaccinia mCherry -2.6%[7.34 µM], NS1 inh -1.4% and Pf growth 96h -23.6%.
